PubChem BioAssay AID720690 (Broad Institute, 2013)
Entries with a potency or affinity are not part of this list. Active and inactive are the calls of the source.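 The calls were made as follows: active = every repeat run showing a signal drop whose fitted half-maximal concentration is at most twice the top tested concentration; inconclusive = repeat runs disagree, or flat partial drop, or poor fit; inactive = the rest.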

Assay: general mammalian cell viability loss – activator set, cherry-pick, cytotoxicity control for miR-122 modulator project, dose response (AID 720690)
Details: HEK293T viability, CellTiter-Glo luminescence, 48 h; series mostly up to 26 µM

SMILES	outcome
Cc1cccc(NC(=O)c2sc3nc(-c4ccc(F)cc4)cn3c2C)n1	inactive
C[C@@H]1CN([C@@H](C)CO)S(=O)(=O)c2ccc(C#Cc3ccncc3)cc2O[C@@H]1CN(C)C(=O)C1CCOCC1	inactive
CCCNC(=O)C[C@@H]1CC[C@H]2[C@@H](COc3ccc(NC(=O)c4ccc(C(F)(F)F)cc4)cc3C(=O)N2C)O1	inactive
C[C@@H]1CN([C@@H](C)CO)C(=O)c2cc(NS(=O)(=O)c3ccc(F)cc3)ccc2O[C@@H]1CN(C)Cc1ccc(-c2ccccc2)cc1	inactive
Cn1c(-c2ccc(N)cc2)nc2ccccc21	inactive
CC1(C)CC(=O)c2cnc(NC(=O)c3ccco3)nc2C1	inactive
CCN(C[C@H]1N[C@H](CO)[C@H]1c1ccc(C2=CCCC2)cc1)C(=O)c1cccnc1	inactive
CN(C[C@H]1N[C@@H](CO)[C@@H]1c1ccc(C2=CCCC2)cc1)C(=O)c1ccccn1	inactive
C/C=C/c1ccc([C@@H]2[C@H](CO)N[C@H]2CN(CC)C(=O)CN2CCOCC2)cc1	inactive
O=C(Nc1ncc(Cc2cccc(C(F)(F)F)c2)s1)c1ccc(-c2cccc([N+](=O)[O-])c2)o1	inactive
NC(=O)c1csc(-c2ccncc2)n1	inactive
Oc1ccc(-c2nc(-c3ccc(O)c(O)c3)cs2)cc1	inactive
CCCC(NS(=O)(=O)c1ccc(Br)cc1)C(=O)O (centres undefined)	inactive
COCC(=O)N(C[C@@H]1N[C@H](CO)[C@H]1c1ccc(C2=CCCC2)cc1)C(C)C	inactive
COC(=O)C[C@H]1CC[C@H]2[C@@H](COc3ccc(NC(=O)Nc4c(C)noc4C)cc3C(=O)N2C)O1	inactive
CC(=O)Nc1ccc(-c2cc(-c3ccc(NC(C)=O)cc3)nc(-c3ccc(NC(C)=O)cc3)n2)cc1	inactive
CCN(CC)CCOc1cccc(C(C)C)c1	inactive
COCCNC(=O)C[C@H]1CC[C@@H]2[C@H](COc3ccc(NC(=O)C4CCOCC4)cc3C(=O)N2C)O1	inactive
COc1ccc(CNCCC(c2ccc(OC)cc2)c2ccccc2OC)cc1 (centres undefined)	inactive
CN1C(=O)c2cc(NC(=O)c3cccc(F)c3)ccc2OC[C@@H]2O[C@@H](CC(=O)NC3CCC3)CC[C@H]21	inactive

SMILES	outcome
CN(C(=O)c1ccccc1Cl)C1CCCCC1	inactive
COc1cccc(CNC(=O)C[C@@H]2CC[C@H]3[C@H](COc4ccc(NC(C)=O)cc4C(=O)N3C)O2)c1	inactive
CN1C(=O)c2cc(NC(=O)c3cccc(F)c3)ccc2OC[C@H]2O[C@@H](CC(=O)NC3CCC3)CC[C@H]21	inactive
OC[C@H]1[C@@H](c2ccccc2)[C@@H](CNCC2CCC2)N1CC1CC1	inactive
CCc1nc2sc(C)c(C)c2c(=O)n1CCO	inactive
Cc1nn(C)cc1NC(=O)C[C@H]1CC[C@H]2[C@H](COc3ccc(NC(=O)c4cccc(F)c4)cc3C(=O)N2C)O1	inactive
CN1C(=O)c2cc(NC(=O)Cc3ccccc3)ccc2OC[C@H]2O[C@@H](CC(=O)NCc3ccc(Cl)cc3)CC[C@@H]21	inactive
COCCN(C[C@@H]1[C@H](c2ccccc2)[C@@H](CO)N1C(=O)C1CCC1)C(C)=O	inactive
O=C(COC(=O)Cc1ccc(S(=O)(=O)N2CCOCC2)s1)Nc1ccc2c(c1)OCO2	inactive
CCOC(=O)c1nc(C)n(-c2ccc(Cl)cc2Cl)n1	inactive
O=C(Nc1ccc(F)cc1)N1C[C@@H]2[C@H](c3ccccc31)[C@H](CO)N2C(=O)Cc1ccccc1	inactive
Cc1ccc(NCC(=O)c2ccccc2)cc1Cl	inactive
O=C(N[C@H]1CC[C@H](CCn2cc(C3(O)CCCC3)nn2)O[C@H]1CO)c1ccccc1F	inactive
COc1cccc(-c2nc(NCCN3CCOCC3)c3ccccc3n2)c1O	inactive
CC(C)NC(=O)Nc1ccc2c(c1)C(=O)N(C)[C@H]1CC[C@H](CC(=O)NCC(F)(F)F)O[C@H]1CO2	inactive
COCC(=O)N(C[C@@H]1[C@@H](c2ccccc2)[C@H](CO)N1C(=O)NC(C)C)C(C)C	inactive
CCCCN(CCCC)C(=O)CN(C)S(=O)(=O)c1ccc2c(c1)n(C)c(=O)c(=O)n2C	inactive
CCCNC(=O)N1C[C@@H]2[C@H](c3ccccc31)[C@@H](CO)N2Cc1cc(F)ccc1F	inactive
CCNC(=O)C[C@H]1CC[C@@H]2[C@H](COc3ccc(NC(=O)c4cccs4)cc3C(=O)N2C)O1	inactive
